Results filed as inconclusive are left out. The source made the active and inactive calls. Rule for the calls, unless noted: active = hit-call score of the fitted dose curve at least 0.9, where 1 is the maximum; inactive = score below 0.9.
Legend:
[1] = ACEA_ER_80hr: ACEA Biosciences xCELLigence Real-Time Cell Analysis on Estrogen Receptor Agonism for Proliferation (AID 2282667; active = hit-call score of the fitted dose curve at least 0.9, where 1 is the maximum); details: T47D proliferation, impedance (xCELLigence), 80 h
Method in brief: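 Estrogen-driven proliferation is captured as electrode impedance in T47D cells 80 h after compound addition. Test articles ran at 8 concentrations, 1:4 dilutions from 100 uM final, in two replicate plates.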

[2] = ATG_CRE_CIS: Attagene CIS-FACTORIAL HepG2 Assay for human cAMP Responsive Element (CRE) binding protein 3 (AID 2282926); details: HepG2 CRE cis-reporter, Attagene multiplexed mRNA; actives raise or lower the signal
Method in brief: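 Liver-derived HepG2, transfected with a CRE-containing reporter panel, exposed 24 h; transcript levels sized and quantified by capillary electrophoresis of labelled amplicons; signal changes either way referenced to vehicle.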

[3] = molecular target: CCAAT/enhancer-binding protein beta (Homo sapiens) (UniProt P17676); test: ATG_C_EBP_CIS: Attagene CIS-FACTORIAL HepG2 Assay for human CCAAT/Enhancer Binding Protein (C/EBP) beta (AID 2282927); details: HepG2 Attagene cis-factorial transcription factor reporter; actives raise or lower the signal
Method in brief: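 RT-PCR/capillary electrophoresis fluorescence of reporter mRNA, 24 h post-dose, in HepG2 cells carrying transfected cis-promoter reporter units. Bidirectional curve fitting against DMSO baseline captures gain or loss of signal.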

[4] = ATG_CMV_CIS: Attagene CIS-FACTORIAL HepG2 Assay for human CMV (Internal Marker) (AID 2282928); details: HepG2 CMV promoter reporter, transcription factor profiling; actives raise or lower the signal;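 note: endpoint acts as a background internal control marker rather than a target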
Method in brief: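 Reporter transcripts from transfected HepG2 cells are isolated after 24 h of chemical dosing, reverse-transcribed and amplified. Fragments labeled with 6-FAM are cut with HpaI and quantified by capillary electrophoresis; DMSO defines baseline.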

[5] = ATG_DR4_LXR_CIS: Attagene CIS-FACTORIAL HepG2 Assay for human Liver X Receptor (LXR), DR4 submotif (AID 2282929); details: HepG2 Attagene DR4 cis-reporter, mRNA transcription; actives raise or lower the signal
Method in brief: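 Fluorescence intensity of labelled reporter cDNA fragments, separated by capillary electrophoresis, gives the signal. HepG2 cells bearing cis-regulated reporter constructs were treated 24 h; activity fitted bidirectionally relative to DMSO negative control.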

[6] = ATG_AP_1_CIS: Attagene CIS-FACTORIAL HepG2 Assay for human Activator Protein 1 (AP-1) (AID 2282931); details: HepG2 Attagene cis-factorial AP-1 reporter mRNA; actives raise or lower the signal
Method in brief: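 Multiplexed HepG2 reporter assay, 24 h dosing. mRNA induction detected by RT-PCR plus capillary electrophoresis. Activity fitted in both directions against DMSO.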

[7] = ATG_AP_2_CIS: Attagene CIS-FACTORIAL HepG2 Assay for human Activator Protein 2 (AP-2) (AID 2282932); details: HepG2 AP-2 cis-reporter, Attagene transcription factor profiling; actives raise or lower the signal
Method in brief: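 Assay in transfected HepG2 with promoter-regulated reporters, 24 h incubation after dosing. Signal is reporter mRNA fluorescence (RT-PCR, capillary electrophoresis), analysed for both increases and decreases relative to DMSO controls.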

[8] = ATG_BRE_CIS: Attagene CIS-FACTORIAL HepG2 Assay for human Bone Morphogenetic Protein (BMP) Response Element (BRE) (AID 2282933); details: HepG2 BMP response element reporter, Attagene transcription factor profiling; actives raise or lower the signal
Method in brief: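 Transient MRTU transfection of human HepG2 liver cells; 24 h compound treatment; total RNA isolated, reverse-transcribed, PCR-amplified, 6-FAM labelled, HpaI-cut, capillary electrophoresis. DMSO = negative control/baseline, bidirectional fit.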

[9] = molecular target: Retinoic acid receptor alpha (Homo sapiens) (UniProt P10276); test: ATG_DR5_RAR_CIS: Attagene CIS-FACTORIAL HepG2 Assay for human Retinoic Acid Receptor Alpha (RARE), DR5 submotif (AID 2282934); details: HepG2 Attagene cis-factorial RARE DR5 reporter, mRNA; actives raise or lower the signal
Method in brief: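 HepG2 cells transiently transfected with multiplexed reporter units under cis (DR5 RARE) promoters, so endogenous transcription factor activity is measured. After 24 h compound exposure, reporter mRNA is quantified by RT-PCR with fluorescent labelling and capillary electrophoresis; bidirectional fitting versus DMSO.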

[10] = molecular target: Transcription factor E2F1 (Homo sapiens) (UniProt Q01094); test: ATG_E2F_CIS: Attagene CIS-FACTORIAL HepG2 Assay for human E2F Transcription Factor 1 (AID 2282935); details: HepG2 Attagene cis-reporter, E2F reporter RNA transcripts; actives raise or lower the signal
Method in brief: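 In this cis-factorial format, endogenous factor activity drives transfected reporters in HepG2; transcripts collected at 24 h are quantified by fluorescence after RT-PCR and capillary separation.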

[11] = ATG_E_Box_CIS: Attagene CIS-FACTORIAL HepG2 Assay for human Enhancer Box (E-box) (AID 2282936); details: HepG2 E-box cis-reporter transcription, actives raise or lower the signal
Method in brief: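 Measured 24 h post-dosing in HepG2 cells transfected with multiple cis-regulated reporter units, signal being reporter mRNA induction detected by fluorescent RT-PCR with capillary electrophoresis; gain or loss fitted against DMSO.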

[12] = ATG_M_61_CIS: Attagene CIS-FACTORIAL HepG2 Assay for M61 Transcription Factor (Internal Marker) (AID 2282937); details: HepG2 Attagene CIS-FACTORIAL M61 internal marker reporter; actives raise or lower the signal
Method in brief: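 Endogenous transcription factor activity in HepG2 is read through transiently transfected cis-element reporter units. After 24 h dosing, RNA undergoes reverse transcription, PCR and primer extension with 6-FAM before capillary electrophoresis; DMSO-referenced bidirectional fit.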

[13] = ATG_EGR_CIS: Attagene CIS-FACTORIAL HepG2 Assay for human Early Growth Response 1 (EGR1) (AID 2282938); details: HepG2 Attagene CIS-FACTORIAL EGR reporter mRNA; actives raise or lower the signal
Method in brief: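 Activity is taken as induction or loss of reporter mRNA versus DMSO, fitted bidirectionally. Transcripts from cis-regulated reporter units in transiently transfected HepG2 were measured after 24 h by RT-PCR with capillary electrophoresis.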

[14] = ATG_M_19_CIS: Attagene CIS-FACTORIAL HepG2 Assay for M19 Transcription Factor (Internal Marker) (AID 2282939); details: HepG2 Attagene CIS-FACTORIAL M19 internal marker reporter; actives raise or lower the signal
Method in brief: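 Transfect HepG2 with MRTU reporter library → dose chemical, 24 h → isolate total RNA, reverse-transcribe with oligo(dT) → PCR, 6-FAM label, HpaI cut (2 h, 37 C) → capillary electrophoresis. Bidirectional fit vs DMSO.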

[15] = ATG_ERE_CIS: Attagene CIS-FACTORIAL HepG2 Assay for Estrogen Response Element (ERE) (AID 2282940); details: HepG2 ERE cis-reporter, Attagene RNA transcript; actives raise or lower the signal
Method in brief: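 Transient MRTU transfection of human HepG2; cis-element promoters; 24 h dosing; total RNA → RT (oligo dT) → PCR → 6-FAM primer extension → HpaI digest → CE fluorescence. Bidirectional fit, DMSO baseline.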

[16] = ATG_Ets_CIS: Attagene CIS-FACTORIAL HepG2 Assay for human Erythroblast Transformation Specific (ETS) (AID 2282941); details: HepG2 ETS cis-reporter transcription, actives raise or lower the signal
Method in brief: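 Bidirectional fit versus DMSO of reporter mRNA signal, detected by RT-PCR and capillary electrophoresis in HepG2 cells transiently transfected with cis-element reporters and dosed 24 h.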

[17] = molecular target: Hepatocyte nuclear factor 3-beta (Homo sapiens) (UniProt Q9Y261); test: ATG_FoxA2_CIS: Attagene CIS-FACTORIAL HepG2 Assay for human Forkhead box A2 (FOXA2) (AID 2282942); details: HepG2 cis-reporter transcription factor activity, 24 h; actives raise or lower the signal
Method in brief: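 Reporter transcript induction is measured by fluorescence after capillary electrophoresis of RT-PCR products from HepG2 cells exposed 24 h. Cis-regulated reporter units report endogenous factor activity; curves fitted both directions against DMSO.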

[18] = ATG_FoxO_CIS: Attagene CIS-FACTORIAL HepG2 Assay for human Forkhead box O (FoxO) (AID 2282943); details: HepG2 Attagene cis-reporter, FoxO element, mRNA; actives raise or lower the signal
Method in brief: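 HepG2 cells transiently transfected with cis-promoter-driven multiple reporter transcription units; 24 h after chemical dosing, reporter mRNA quantified by RT-PCR, fluorescent primer extension, HpaI digestion and capillary electrophoresis. Bidirectional fitting versus DMSO baseline.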

[19] = ATG_GATA_CIS: Attagene CIS-FACTORIAL HepG2 Assay for human GATA Binding Protein (AID 2282944); details: HepG2 GATA cis-element reporter, Attagene multiplex mRNA; actives raise or lower the signal
Method in brief: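 Transient MRTU transfection, HepG2, 24 h compound exposure. Total RNA → oligo(dT) RT → PCR → 6-FAM primer extension → HpaI cut → CE. Bidirectional fit vs DMSO.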

[20] = molecular target: Aryl hydrocarbon receptor (Homo sapiens) (UniProt P35869); test: ATG_Ahr_CIS: Attagene CIS-FACTORIAL HepG2 Assay for human Aryl Hydrocarbon Receptor (Ahr) (AID 2282930); details: HepG2 AhR cis-factorial reporter transcription; actives raise or lower the signal
Method in brief: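 HepG2 cells transiently transfected with cis-element-driven multiplexed reporter transcription units; endogenous transcription factor activity measured as reporter mRNA 24 h after dosing. RT-PCR, 6-FAM labelling, HpaI digestion, capillary electrophoresis; bidirectional fitting versus DMSO baseline.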

Measured: AC50

Sequence of Hepatocyte nuclear factor 3-beta (Homo sapiens) (Q9Y261 whole entry, looked up): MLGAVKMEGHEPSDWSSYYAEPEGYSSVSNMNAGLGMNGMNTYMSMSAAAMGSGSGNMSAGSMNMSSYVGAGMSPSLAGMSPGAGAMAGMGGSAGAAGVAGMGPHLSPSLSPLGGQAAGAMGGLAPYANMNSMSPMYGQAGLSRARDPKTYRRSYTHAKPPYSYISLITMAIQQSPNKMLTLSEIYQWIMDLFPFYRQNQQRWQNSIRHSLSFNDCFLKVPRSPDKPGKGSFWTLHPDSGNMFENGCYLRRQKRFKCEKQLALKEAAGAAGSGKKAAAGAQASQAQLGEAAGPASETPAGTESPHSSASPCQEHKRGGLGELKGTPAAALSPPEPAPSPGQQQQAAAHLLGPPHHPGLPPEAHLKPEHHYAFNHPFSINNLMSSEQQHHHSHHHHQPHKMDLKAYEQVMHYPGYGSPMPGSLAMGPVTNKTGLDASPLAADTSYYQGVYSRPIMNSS
Sequence of CCAAT/enhancer-binding protein beta (Homo sapiens) (P17676 whole entry, looked up): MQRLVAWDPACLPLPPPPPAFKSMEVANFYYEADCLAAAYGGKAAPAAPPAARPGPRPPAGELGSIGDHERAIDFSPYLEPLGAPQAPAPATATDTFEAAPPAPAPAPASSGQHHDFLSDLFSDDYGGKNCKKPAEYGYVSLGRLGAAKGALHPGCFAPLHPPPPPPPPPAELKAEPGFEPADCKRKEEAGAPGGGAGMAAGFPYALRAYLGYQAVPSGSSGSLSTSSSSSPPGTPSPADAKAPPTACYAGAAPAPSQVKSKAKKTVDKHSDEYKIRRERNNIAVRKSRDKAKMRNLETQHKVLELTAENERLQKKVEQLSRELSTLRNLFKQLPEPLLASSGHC
Sequence of Transcription factor E2F1 (Homo sapiens) (Q01094 whole entry, looked up): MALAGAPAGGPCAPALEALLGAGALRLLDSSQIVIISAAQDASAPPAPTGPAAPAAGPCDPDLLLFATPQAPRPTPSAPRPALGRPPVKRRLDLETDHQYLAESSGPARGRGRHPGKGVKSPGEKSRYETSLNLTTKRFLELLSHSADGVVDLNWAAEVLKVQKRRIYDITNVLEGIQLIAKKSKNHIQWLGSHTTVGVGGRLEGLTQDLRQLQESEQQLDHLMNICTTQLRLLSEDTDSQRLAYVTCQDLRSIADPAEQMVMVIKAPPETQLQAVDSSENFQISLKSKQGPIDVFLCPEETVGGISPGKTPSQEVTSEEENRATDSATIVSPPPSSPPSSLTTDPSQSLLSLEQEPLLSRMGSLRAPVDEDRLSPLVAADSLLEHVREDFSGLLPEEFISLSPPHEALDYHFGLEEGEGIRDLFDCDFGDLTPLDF
Sequence of Retinoic acid receptor alpha (Homo sapiens) (P10276 whole entry, looked up): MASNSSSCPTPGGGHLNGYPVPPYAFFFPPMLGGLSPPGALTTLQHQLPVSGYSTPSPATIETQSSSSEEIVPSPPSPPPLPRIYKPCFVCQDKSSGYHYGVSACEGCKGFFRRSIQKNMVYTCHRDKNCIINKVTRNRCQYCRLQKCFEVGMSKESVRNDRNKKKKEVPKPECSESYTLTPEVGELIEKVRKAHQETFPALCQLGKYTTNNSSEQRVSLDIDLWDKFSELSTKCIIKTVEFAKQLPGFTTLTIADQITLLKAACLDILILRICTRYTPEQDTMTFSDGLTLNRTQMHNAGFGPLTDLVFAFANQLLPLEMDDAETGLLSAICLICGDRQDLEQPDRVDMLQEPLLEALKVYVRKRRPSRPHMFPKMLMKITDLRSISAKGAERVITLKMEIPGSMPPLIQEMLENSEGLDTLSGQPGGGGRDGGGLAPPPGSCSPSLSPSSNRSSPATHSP
Sequence of Aryl hydrocarbon receptor (Homo sapiens) (P35869 whole entry, looked up): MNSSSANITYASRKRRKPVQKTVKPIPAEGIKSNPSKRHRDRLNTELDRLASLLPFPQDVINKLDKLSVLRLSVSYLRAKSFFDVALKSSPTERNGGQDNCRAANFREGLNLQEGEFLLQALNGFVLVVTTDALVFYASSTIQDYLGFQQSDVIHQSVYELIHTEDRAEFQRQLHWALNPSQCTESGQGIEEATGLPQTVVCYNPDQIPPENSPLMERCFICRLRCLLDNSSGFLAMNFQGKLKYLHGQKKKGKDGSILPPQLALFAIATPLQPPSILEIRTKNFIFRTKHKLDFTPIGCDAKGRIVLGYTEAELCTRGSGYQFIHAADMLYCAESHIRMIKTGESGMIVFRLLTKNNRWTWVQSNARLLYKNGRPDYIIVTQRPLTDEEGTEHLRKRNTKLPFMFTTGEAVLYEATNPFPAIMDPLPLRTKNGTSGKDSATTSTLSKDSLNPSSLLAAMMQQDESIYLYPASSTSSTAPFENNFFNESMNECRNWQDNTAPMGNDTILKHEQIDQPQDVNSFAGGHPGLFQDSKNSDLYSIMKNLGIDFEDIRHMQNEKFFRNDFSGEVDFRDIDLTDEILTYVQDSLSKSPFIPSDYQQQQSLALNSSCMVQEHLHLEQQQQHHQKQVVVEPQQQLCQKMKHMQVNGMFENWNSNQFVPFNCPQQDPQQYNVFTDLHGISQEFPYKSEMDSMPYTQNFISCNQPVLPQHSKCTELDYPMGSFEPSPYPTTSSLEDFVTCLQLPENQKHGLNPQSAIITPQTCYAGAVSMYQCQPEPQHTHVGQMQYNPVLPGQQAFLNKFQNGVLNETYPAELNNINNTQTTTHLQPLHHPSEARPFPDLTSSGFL

CC1=C(O)C(=O)C(C)O1 (stereo not given)
not listed: [20]
inactive: all other assays above

[Cl][Sc]([Cl])[Cl]
not listed: [8] | [9] | [20]
inactive: all other assays above

Nc1ncnc2nc[nH]c12
not listed: [20]
inactive: all other assays above

NNS(=O)(=O)c1ccc(Oc2ccc(S(=O)(=O)NN)cc2)cc1
active: [20] 62.3 µM
not listed: [5]
inactive: all other assays above

Cc1c(O)cccc1O
active: [20] 37.8 µM | [15] 61.4 µM
not listed: [6] | [7] | [9]
inactive: all other assays above

CC(=O)C(C)C
not listed: [8] | [11] | [20]
inactive: all other assays above

O=C(O)CCC(=O)O
not listed: [11] | [20]
inactive: all other assays above

C=C(C)OC(C)=O
not listed: [20]
inactive: all other assays above
